Results published in PubChem BioAssay (Tox21).
Records with an inconclusive call do not appear. Calls of active or inactive are those of the source. Unless noted, the call rests on the fitted dose curve.

Legend:
[1] = Nuclear factor erythroid 2-related factor 2/antioxidant responsive element (Nrf2/ARE) small molecule agonists: qHTS cell viability counter screen in human keratinocytes (AID 1919968; active means well fitted curve in the direction sought with a large enough effect in the repeat runs; an effect the other way counts as inactive or inconclusive; further: nearly all actives have a fitted effect of over 55% in size)
Outline: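 Cytotoxicity was multiplexed with the Nrf2/ARE luciferase assay in the same wells. Stably transfected HaCaT keratinocytes were treated with test compounds for 23 h at 37 C. Cell viability was then measured by CellTiter-Fluor fluorescence.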

[2] = Nuclear factor erythroid 2-related factor 2/antioxidant responsive element (Nrf2/ARE) small molecule agonists: luciferase reporter gene qHTS assay in human keratinocytes (AID 1919969); further: nearly all actives have a fitted effect of over 35% in size
[3] = molecular target: Gonadotropin-releasing hormone receptor (Homo sapiens) (UniProt P30968); test: Human gonadotropin-releasing hormone receptor (GnRHR) small molecule agonists, calcium flux assay in GnRHR-HEK293 cells (AID 1920063); further: nearly all actives have a fitted effect of over 35% in size
Outline: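 Agonist activity was measured as intracellular calcium flux in HEK293 cells engineered to stably express human GnRHR. After dye loading for 1 hour at 37 C, compounds in DMSO were added and fluorescence was followed for 3 minutes.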

[4] = molecular target: KiSS-1 receptor (Homo sapiens) (UniProt Q969F8); test: Human kisspeptin (KISS1R) small molecule agonists, calcium flux assay in KISS1R-HEK293 cells (AID 1920064; active means well fitted curve in the direction sought with a large enough effect in the repeat runs; an effect the other way counts as inactive or inconclusive)
Outline: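 Agonist activity is monitored as intracellular calcium rise in engineered HEK293 cells carrying human KISS1R. Cells are dye-loaded for 1 h at 37 C before compound addition, and fluorescence is recorded for 3 min.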

[5] = G protein-coupled receptor (GPCR) small molecule agonists, calcium flux assay: HEK293 wild type cell line counter screen (AID 1920065)
Outline: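 Seed cells, incubate 18 h (37 C, 5% CO2); add calcium dye, 1 h at 37 C; pin-transfer compounds, ATP control or DMSO; read fluorescence 480/540 nm each second for 3 min.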

[6] = p53 small molecule agonists, cell-based qHTS assay with rat liver microsomes (AID 1963578)
Outline: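 Fluorescence from a beta-lactamase reporter under a p53 response element was measured after cells had been incubated 16 h at 37 C with test compound and rat liver microsomes plus NADPH (0.5 mg/mL final each).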

[7] = p53 small molecule agonists, cell-based qHTS assay with human liver microsomes: qHTS cell viability counter screen (AID 1963579); further: nearly all actives have a fitted effect of over 45% in size
Outline: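 Seed p53RE-bla cells at 4,000 per well; incubate 5 h at 37 C; add compound, human liver microsomes and NADPH; incubate 16 h at 37 C; add CellTiter-Glo; after 30 min at room temperature, read luminescence.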

[8] = p53 small molecule agonists, cell-based qHTS assay with rat liver microsomes: qHTS cell viability counter screen (AID 1963580); further: nearly all actives have a fitted effect of over 45% in size
Outline: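 Counter screen for cytotoxicity under metabolic activation: rat liver microsomes and NADPH, 0.5 mg/mL final each, added with compounds to p53RE-bla HCT-116 cells; 16 h at 37 C, then ATP luminescence read.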

[9] = p53 small molecule agonists, cell-based qHTS assay (AID 1963582; active means well fitted activation curve with a large enough effect in the signal ratio in the repeat runs, not every such curve was filed as active; the % refers to the signal ratio)
Outline: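 Cells carrying a p53-responsive bla reporter are treated with test compounds for 16 h at 37 C; beta-lactamase activity is then detected with LiveBLAzer B/G FRET substrate after 2 h at room temperature.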

[10] = molecular target: 5-hydroxytryptamine receptor 2A (Homo sapiens) (UniProt P28223); test: 5-hydroxytryptamine receptor 2A (HTR2A) small molecule antagonists, cell-based qHTS assay (AID 1963586); further: nearly all actives have a fitted effect of over 45% in size
Outline: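 CHO cells stably expressing human HTR2A were plated for 18 h at 37 C, then loaded with calcium dye for 1 h. Compounds were preincubated 5 min at room temperature before DOI (4 nM solution) was added. Kinetic fluorescence was read for 3 min.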

[11] = molecular target: 5-hydroxytryptamine receptor 2A (Homo sapiens) (UniProt P28223); test: 5-hydroxytryptamine receptor 2A (HTR2A) small molecule agonists, cell-based qHTS assay (AID 1963587); further: nearly all actives have a fitted effect of over 30% in size
Outline: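 HTR2A-CHO cells, plated 18 h at 37 C/5% CO2, dye-loaded 1 h at 37 C; compounds in DMSO added by pin tool (agonist mode). Intracellular calcium flux read as kinetic fluorescence on FDSS over 2 min at 1 s intervals.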

[12] = molecular target: Muscarinic acetylcholine receptor M1 (Homo sapiens) (UniProt P11229); test: Cholinergic receptor muscarinic 1 (CHRM1) small molecule antagonists, cell-based qHTS assay (AID 1963588); further: nearly all actives have a fitted effect of over 40% in size
Outline: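 Compounds were tested at 15 concentrations in three independent runs. Dye-loaded CHRM1-CHO cells were exposed 5 min at room temperature before stimulation by acetylcholine added at 50nM. Intracellular calcium was read kinetically on FDSS for 3 min.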

[13] = molecular target: Muscarinic acetylcholine receptor M1 (Homo sapiens) (UniProt P11229); test: Cholinergic receptor muscarinic 1 (CHRM1) small molecule agonists, cell-based qHTS assay (AID 1963589); further: nearly all actives have a fitted effect of over 35% in size
Outline: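 Cells were plated and incubated 18 h at 37 C/5% CO2, loaded with calcium dye for 1 h at 37 C, then treated with compounds in DMSO. Fluorescence was recorded kinetically at 1 sec intervals.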

[14] = cAMP Responsive Elements (CRE) small molecule agonists, cell-based qHTS assay (AID 1963590)
Outline: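 Cells carrying a CRE-driven beta-lactamase reporter (HEK 293T) are seeded, incubated overnight (18 h), and treated with test compounds for 3 h at 37 C; reporter activity is then detected with a FRET substrate after 2 h at room temperature.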

[15] = cAMP Responsive Elements (CRE) small molecule antagonists, cell-based qHTS assay (AID 1963591; active means well fitted inhibition curve with a large enough effect in the signal ratio in the repeat runs, not every such curve was filed as active; the % refers to the signal ratio)
Outline: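 Cells (CRE-bla HEK 293T, DMEM with 10% dialyzed FBS and 25 mM HEPES) are seeded and incubated 18 h. Compounds are added with NKH477 agonist at 0.25 uM final for 3 h, then FRET substrate for 2 h.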

[16] = molecular target: Beta-2 adrenergic receptor (Homo sapiens) (UniProt P07550); test: Adrenergic beta2 receptor (ADRB2) small molecule antagonists, cell-based qHTS assay (AID 1963592); further: series mostly up to about 92 µM; nearly all actives have a fitted effect of over 50% in size
Outline: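 Assay format: CHO-ADRB2 cells, 18-20hr seeding at 37C/5% CO2, then compound plus 1nM isoproterenol agonist mix for 0.5hr RT. Homogeneous time-resolved fluorescence cAMP detection after 1hr, expressed as 665/615 nm ratio.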

[17] = molecular target: Beta-2 adrenergic receptor (Homo sapiens) (UniProt P07550); test: Adrenergic beta2 receptor (ADRB2) small molecule agonists, cell-based qHTS assay (AID 1963593);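 further: CHO cells stably overexpressing human ADRB2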
Outline: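 CHO cells stably over-expressing ADRB2 were plated overnight at 37C, then dosed with compounds plus a stimulation mix containing 100uM IBMX and 25uM Ro-20-1724 for 0.5hr at room temperature. cAMP was measured by HTRF competition, 1hr.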

[18] = molecular target: D(2) dopamine receptor (Homo sapiens) (UniProt P14416); test: Dopamine D2 receptor (DRD2) small molecule agonists, cell-based qHTS assay (AID 1963594); further: nearly all actives have a fitted effect of over 35% in size
Outline: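 HEK293 cells stably expressing DRD2 were cultured 24 h at 37 C, then given Ro20-1724 (0.1 mM final) and compounds for 10 min at room temperature. NKH477 (200nM) was then added for 30 min. cAMP was read by HTRF.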

[19] = molecular target: D(2) dopamine receptor (Homo sapiens) (UniProt P14416); test: Dopamine D2 receptor (DRD2) small molecule antagonists, cell-based qHTS assay (AID 1963595; active means well fitted inhibition curve with a large enough effect in the signal ratio in the repeat runs, with a control signal flat; the % refers to the signal ratio)
Outline: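 Antagonist mode in DRD2-HEK293 cells: after compound addition with 0.1 mM Ro20-1724, cells received quinpirole (12 nM) and NKH477 (200 nM) for 30 min at room temperature; HTRF cAMP read after 1 h detection.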

[20] = p53 small molecule agonists, cell-based qHTS assay: qHTS cell viability counter screen (AID 1963581); further: nearly all actives have a fitted effect of over 45% in size
Outline: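 Viability was counter-screened in parallel with the p53 agonist reporter by measuring intracellular ATP luminescence in the same HCT-116 p53RE-bla wells after 16 h compound treatment at 37 C.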

Measured: Potency

Chain of Gonadotropin-releasing hormone receptor (Homo sapiens) (P30968 whole entry, looked up): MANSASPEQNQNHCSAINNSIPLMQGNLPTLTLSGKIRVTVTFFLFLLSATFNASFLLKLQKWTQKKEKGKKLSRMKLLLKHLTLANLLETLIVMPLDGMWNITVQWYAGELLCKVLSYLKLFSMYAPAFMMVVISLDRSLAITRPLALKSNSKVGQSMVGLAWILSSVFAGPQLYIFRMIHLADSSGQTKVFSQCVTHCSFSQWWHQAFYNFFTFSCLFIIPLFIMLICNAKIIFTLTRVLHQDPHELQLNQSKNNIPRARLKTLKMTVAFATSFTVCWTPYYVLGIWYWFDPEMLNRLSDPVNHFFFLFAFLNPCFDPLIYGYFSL
Chain of Muscarinic acetylcholine receptor M1 (Homo sapiens) (P11229 whole entry, looked up): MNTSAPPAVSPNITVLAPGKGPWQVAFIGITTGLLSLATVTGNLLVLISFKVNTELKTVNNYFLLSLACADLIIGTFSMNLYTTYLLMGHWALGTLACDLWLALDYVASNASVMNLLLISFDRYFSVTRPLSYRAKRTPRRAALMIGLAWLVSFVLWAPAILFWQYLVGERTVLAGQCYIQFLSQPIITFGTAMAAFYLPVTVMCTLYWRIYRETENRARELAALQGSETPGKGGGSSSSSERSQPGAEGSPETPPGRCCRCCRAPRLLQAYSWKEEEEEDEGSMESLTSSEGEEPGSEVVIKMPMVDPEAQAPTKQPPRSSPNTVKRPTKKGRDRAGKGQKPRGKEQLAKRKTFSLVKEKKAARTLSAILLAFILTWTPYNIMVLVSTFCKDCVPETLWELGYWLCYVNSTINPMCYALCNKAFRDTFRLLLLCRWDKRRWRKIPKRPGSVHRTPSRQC
Chain of Beta-2 adrenergic receptor (Homo sapiens) (P07550 whole entry, looked up): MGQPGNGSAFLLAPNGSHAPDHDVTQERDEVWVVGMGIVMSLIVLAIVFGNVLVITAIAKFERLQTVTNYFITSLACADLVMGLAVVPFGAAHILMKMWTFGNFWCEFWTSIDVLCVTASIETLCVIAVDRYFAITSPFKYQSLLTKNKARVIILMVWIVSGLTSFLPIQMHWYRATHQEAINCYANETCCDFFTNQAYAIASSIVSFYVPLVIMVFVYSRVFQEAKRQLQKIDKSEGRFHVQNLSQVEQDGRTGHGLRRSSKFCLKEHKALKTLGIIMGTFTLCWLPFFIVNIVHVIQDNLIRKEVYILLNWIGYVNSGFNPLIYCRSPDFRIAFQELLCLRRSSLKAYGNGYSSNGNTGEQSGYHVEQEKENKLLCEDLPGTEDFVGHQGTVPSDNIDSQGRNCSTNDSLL
Chain of 5-hydroxytryptamine receptor 2A (Homo sapiens) (P28223 whole entry, looked up): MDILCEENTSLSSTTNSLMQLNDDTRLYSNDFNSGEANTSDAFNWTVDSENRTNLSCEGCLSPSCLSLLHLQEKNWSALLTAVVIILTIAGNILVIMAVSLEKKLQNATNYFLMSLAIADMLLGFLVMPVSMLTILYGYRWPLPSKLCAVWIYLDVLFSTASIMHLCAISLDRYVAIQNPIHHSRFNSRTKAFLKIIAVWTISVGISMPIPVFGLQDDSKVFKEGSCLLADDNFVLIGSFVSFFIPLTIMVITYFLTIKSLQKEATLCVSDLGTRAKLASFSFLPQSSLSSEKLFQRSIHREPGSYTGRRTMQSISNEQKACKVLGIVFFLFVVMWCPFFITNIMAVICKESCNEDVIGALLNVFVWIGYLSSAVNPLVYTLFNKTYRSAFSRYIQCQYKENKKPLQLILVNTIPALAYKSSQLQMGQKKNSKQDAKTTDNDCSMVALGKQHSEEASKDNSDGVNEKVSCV
Chain of D(2) dopamine receptor (Homo sapiens) (P14416 whole entry, looked up): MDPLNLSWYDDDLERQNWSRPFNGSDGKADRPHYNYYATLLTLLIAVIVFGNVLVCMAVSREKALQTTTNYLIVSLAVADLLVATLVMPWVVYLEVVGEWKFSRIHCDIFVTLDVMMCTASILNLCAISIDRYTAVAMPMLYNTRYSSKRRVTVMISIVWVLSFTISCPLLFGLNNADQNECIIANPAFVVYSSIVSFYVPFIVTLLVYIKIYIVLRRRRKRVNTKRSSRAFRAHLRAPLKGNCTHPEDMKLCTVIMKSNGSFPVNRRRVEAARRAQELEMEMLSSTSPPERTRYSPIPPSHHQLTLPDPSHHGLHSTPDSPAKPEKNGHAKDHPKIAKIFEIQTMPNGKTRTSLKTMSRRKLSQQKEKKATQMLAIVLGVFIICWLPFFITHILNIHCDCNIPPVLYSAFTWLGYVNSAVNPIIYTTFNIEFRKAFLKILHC
Chain of KiSS-1 receptor (Homo sapiens) (Q969F8 whole entry, looked up): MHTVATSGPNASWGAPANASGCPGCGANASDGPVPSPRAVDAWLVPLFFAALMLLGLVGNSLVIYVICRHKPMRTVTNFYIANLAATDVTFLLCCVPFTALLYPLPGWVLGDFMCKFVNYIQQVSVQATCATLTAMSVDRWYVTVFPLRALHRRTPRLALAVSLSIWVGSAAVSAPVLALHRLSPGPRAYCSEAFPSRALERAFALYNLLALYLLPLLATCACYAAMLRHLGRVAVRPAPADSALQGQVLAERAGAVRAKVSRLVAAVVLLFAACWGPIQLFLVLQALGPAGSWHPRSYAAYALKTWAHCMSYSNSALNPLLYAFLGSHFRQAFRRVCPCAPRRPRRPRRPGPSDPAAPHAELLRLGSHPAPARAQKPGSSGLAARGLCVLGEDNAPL

CSCCC=O
inactive: [1] | [2] | [3] | [4] | [5] | [6] | [7] | [8] | [9] | [10] | [11] | [12] | [13] | [14] | [15] | [16] | [17] | [18] | [19]

CCO[Si](C)(C)OCC
inactive: [1] | [2] | [3] | [4] | [5] | [6] | [7] | [8] | [9] | [10] | [11] | [12] | [13] | [14] | [15] | [17] | [18] | [19]

O=C(O)c1ccc(OCCCOc2ccc(C(=O)O)cc2)cc1
inactive: [1] | [2] | [3] | [4] | [5] | [6] | [7] | [8] | [20] | [9] | [10] | [11] | [12] | [13] | [15] | [16] | [17] | [18] | [19]

CCC(CC)C(C)CCOC(C)=O (stereo unspecified)
inactive: [1] | [2] | [3] | [4] | [5] | [6] | [7] | [8] | [20] | [9] | [10] | [11] | [12] | [13] | [14] | [15] | [17] | [18] | [19]

COCc1ccc(COC)cc1
inactive: [1] | [2] | [3] | [4] | [5] | [6] | [8] | [20] | [9] | [10] | [11] | [12] | [13] | [14] | [15] | [16] | [17] | [18] | [19]

O=C(O)c1ccccc1OP(=O)(O)O
inactive: [1] | [2] | [3] | [4] | [5] | [6] | [7] | [8] | [9] | [10] | [11] | [12] | [13] | [14] | [15] | [16] | [18] | [19]

CC(C)(c1cc(Br)c(OCC(Br)CBr)c(Br)c1)c1cc(Br)c(OCC(Br)CBr)c(Br)c1 (stereo unspecified)
inactive: [1] | [2] | [3] | [4] | [5] | [7] | [8] | [20] | [9] | [10] | [11] | [12] | [13] | [14] | [15] | [17] | [18] | [19]

Cc1cccc2c1ccc1ccccc12
inactive: [1] | [2] | [3] | [4] | [5] | [6] | [7] | [8] | [20] | [9] | [10] | [12] | [13] | [14] | [15] | [16] | [18] | [19]

C/C=C(\C)C(=O)OCc1ccccc1
inactive: [1] | [2] | [3] | [4] | [5] | [6] | [7] | [8] | [20] | [9] | [10] | [12] | [13] | [14] | [15] | [16] | [18] | [19]

Nc1ccncc1N
inactive: [1] | [2] | [3] | [4] | [5] | [6] | [7] | [8] | [20] | [9] | [10] | [11] | [12] | [14] | [15] | [16] | [17] | [18] | [19]

OCCC(F)(F)C(F)(F)C(F)(F)C(F)(F)C(F)(F)C(F)(F)F
inactive: [1] | [2] | [3] | [4] | [5] | [6] | [7] | [20] | [9] | [10] | [11] | [12] | [13] | [14] | [15] | [16] | [17] | [18] | [19]

O=C1OC(=O)c2ccccc21
inactive: [1] | [2] | [3] | [4] | [5] | [6] | [7] | [8] | [9] | [10] | [11] | [12] | [13] | [14] | [15] | [16] | [17] | [18] | [19]

O=C(O)c1ccccc1S
inactive: [1] | [2] | [3] | [4] | [5] | [6] | [7] | [8] | [20] | [10] | [11] | [12] | [14] | [15] | [16] | [18] | [19]

C[n+]1ccn(Cc2ccccc2)c1
inactive: [1] | [2] | [3] | [4] | [5] | [6] | [7] | [8] | [20] | [9] | [10] | [11] | [13] | [14] | [15] | [16] | [17] | [18] | [19]

O=C(O)c1ccccc1-n1cc(C(=O)O)c(=O)c2cc(Nc3c(F)cc(F)cc3Cl)c(Cl)cc21
inactive: [1] | [2] | [3] | [4] | [5] | [6] | [7] | [8] | [20] | [10] | [11] | [12] | [13] | [14] | [15] | [16] | [17]
